PubChem BioAssay (NCATS)
Results filed as inconclusive are left out. Calls of active or inactive are those of the source. Calls come from the whole dose curve; as a rule, active = well fitted curve in the direction sought with a large enough effect; inconclusive = small, poorly fitted or top-dose-only effect, or another doubt; inactive = no such curve, though single readings can be large; an effect the other way counts as inactive or inconclusive.

Experiments:
[1] = NS1 protein of Zika virus - qHTS assay to identify small molecule inhibitors in human HEK 293 cells (AID 1347053); note: series mostly up to about 46 µM; nearly all actives have a fitted effect of over 55% in size
Summary of the method: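 Following 20 h seeding, HEK 293 cells took compound, then 1 h later ZIKV MR766 (MOI = 0.5). Incubation ran 24 h at 37 C before TR-FRET detection of NS1; a drop in signal indicates inhibition.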

[2] = qHTS of pediatric cancer cell lines to identify multiple opportunities for drug repurposing: Primary screen for TC32 cells (AID 1347089); note: nearly all actives have a fitted effect of over 60% in size
Summary of the method: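 TC32 cells, 500-1,000/well in growth medium, compound-treated 48 h at 37 °C; viability from CellTiter-Glo luminescence. Primary screen: MIPE 11-point (0.78 nM–46 µM final), NPC 8-point (0.59 nM–46 µM final); confirmatory at 11-point dilutions.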

[3] = qHTS of pediatric cancer cell lines to identify multiple opportunities for drug repurposing: Primary screen for DAOY cells (AID 1347090); note: series mostly up to about 46 µM; nearly all actives have a fitted effect of over 55% in size
Summary of the method: (§1)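 Cell viability, CellTiter-Glo luminescence; 500-1,000 cells/well, 8- or 11-point titration, 48 h compound exposure at 37 degrees C, 5% CO2. Controls: DMSO neutral, bortezomib 2.3 µM final as positive.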

[4] = qHTS of pediatric cancer cell lines to identify multiple opportunities for drug repurposing: Primary screen for SJ-GBM2 cells (AID 1347091)
Summary of the method: as §1

[5] = qHTS of pediatric cancer cell lines to identify multiple opportunities for drug repurposing: Primary screen for A673 cells (AID 1347092); note: nearly all actives have a fitted effect of over 45% in size
Summary of the method: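 A673 cells (500-1,000 cells/well) were treated 48 hours at 37 degrees C with compounds at 11-point (0.78 nM to 46 µM) or 8-point (0.59 nM to 46 µM) dilutions. Viability read by CellTiter-Glo luminescence; concentration-response curves fitted.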

[6] = qHTS of pediatric cancer cell lines to identify multiple opportunities for drug repurposing: Primary screen for SK-N-MC cells (AID 1347093); note: series mostly up to about 46 µM
Summary of the method: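 Metabolically active cells were quantified by ATP-dependent luminescence (CellTiter-Glo, 15 min at room temperature) following 48 h treatment. Cells had been plated at 500-1,000 per well and settled for 5 h beforehand.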

[7] = qHTS of pediatric cancer cell lines to identify multiple opportunities for drug repurposing: Primary screen for BT-37 cells (AID 1347094); note: series mostly up to about 57 µM
Summary of the method: (§2)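 Plated cells (500-1,000 per well, growth media) were allowed to settle for 5 hours, treated with compound dilutions for 48 hours, then lysed with CellTiter-Glo for 15 min at room temperature before luminescence reading.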

[8] = qHTS of pediatric cancer cell lines to identify multiple opportunities for drug repurposing: Primary screen for NB-EBc1 cells (AID 1347095)
Summary of the method: as §2

[9] = qHTS of pediatric cancer cell lines to identify multiple opportunities for drug repurposing: Primary screen for U-2 OS cells (AID 1347096); note: nearly all actives have a fitted effect of over 50% in size
Summary of the method: (§3)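 Cells (500-1,000/well) rested 5 h, then received compounds for 48 h; metabolically active cells were measured by CellTiter-Glo luminescence. Final concentrations spanned up to 46 µM (MIPE, 11-point) or 0.59 nM-46 µM (NPC, 8-point) in primary screens, 11-point in follow-ups.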

[10] = qHTS of pediatric cancer cell lines to identify multiple opportunities for drug repurposing: Primary screen for Saos-2 cells (AID 1347097); note: nearly all actives have a fitted effect of over 40% in size
Summary of the method: as §2

[11] = qHTS of pediatric cancer cell lines to identify multiple opportunities for drug repurposing: Primary screen for SK-N-SH cells (AID 1347098); note: nearly all actives have a fitted effect of over 65% in size
Summary of the method: as §3

[12] = qHTS of pediatric cancer cell lines to identify multiple opportunities for drug repurposing: Primary screen for NB1643 cells (AID 1347099); note: nearly all actives have a fitted effect of over 50% in size
Summary of the method: as §2

[13] = qHTS of pediatric cancer cell lines to identify multiple opportunities for drug repurposing: Primary screen for LAN-5 cells (AID 1347100)
Summary of the method: as §3

[14] = qHTS of pediatric cancer cell lines to identify multiple opportunities for drug repurposing: Primary screen for BT-12 cells (AID 1347101); note: nearly all actives have a fitted effect of over 25% in size
Summary of the method: as §3

[15] = qHTS of pediatric cancer cell lines to identify multiple opportunities for drug repurposing: Primary screen for Rh18 cells (AID 1347102); note: nearly all actives have a fitted effect of over 65% in size
Summary of the method: as §3

[16] = qHTS of pediatric cancer cell lines to identify multiple opportunities for drug repurposing: Primary screen for OHS-50 cells (AID 1347103); note: nearly all actives have a fitted effect of over 40% in size
Summary of the method: as §3

[17] = qHTS of pediatric cancer cell lines to identify multiple opportunities for drug repurposing: Primary screen for RD cells (AID 1347104); note: nearly all actives have a fitted effect of over 55% in size
Summary of the method: as §2

[18] = qHTS of pediatric cancer cell lines to identify multiple opportunities for drug repurposing: Primary screen for MG 63 (6-TG R) cells (AID 1347105); note: nearly all actives have a fitted effect of over 50% in size
Summary of the method: as §2

[19] = qHTS of pediatric cancer cell lines to identify multiple opportunities for drug repurposing: Primary screen for control Hh wild type fibroblast cells (AID 1347106);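 note: series mostly up to about 46 µM; a drop in luminescence marks cytotoxicity and a rise apparent proliferation; nearly all actives have a fitted effect of over 55% in size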
Summary of the method: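 Viability after 48 h compound treatment at 37C, 500-1,000 cells/well, read as ATP luminescence with CellTiter-Glo. Primary screens used 11-point (MIPE, 0.78 nM-46 µM) or 8-point (NPC, 0.59 nM-46 µM) final concentrations; follow-up screens used 11-point dilutions.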

[20] = qHTS of pediatric cancer cell lines to identify multiple opportunities for drug repurposing: Primary screen for Rh30 cells (AID 1347107); note: series mostly up to about 46 µM; nearly all actives have a fitted effect of over 75% in size
Summary of the method: as §3

Measured: Potency

Cc1c(Cn2ccnc2)c2ccccc2n1CCC(=O)O
inactive: [1] | [2] | [3] | [4] | [5] | [6] | [7] | [8] | [9] | [10] | [11] | [12] | [13] | [14] | [15] | [16] | [17] | [18] | [19] | [20]

CN[C@@H]1[C@H](O)[C@H](NC)[C@H]2O[C@@]3(O)C(=O)C[C@@H](C)O[C@H]3O[C@@H]2[C@H]1O
inactive: [1] | [2] | [3] | [4] | [5] | [6] | [7] | [8] | [9] | [10] | [11] | [12] | [13] | [14] | [15] | [16] | [17] | [18] | [19] | [20]

Cc1c(C)c2c(c(C)c1OC(=O)c1cccnc1)CC[C@@](C)(CCC[C@H](C)CCC[C@H](C)CCCC(C)C)O2
inactive: [1] | [2] | [3] | [4] | [5] | [6] | [7] | [8] | [9] | [10] | [11] | [12] | [13] | [14] | [15] | [16] | [17] | [18] | [19] | [20]

NC(=O)NC1NC(=O)NC1=O (centres undefined)
inactive: [1] | [2] | [3] | [4] | [5] | [6] | [7] | [8] | [9] | [10] | [11] | [12] | [13] | [14] | [15] | [16] | [17] | [18] | [19] | [20]

COc1ccccc1OC(=O)Oc1ccccc1OC
inactive: [1] | [2] | [3] | [4] | [5] | [6] | [7] | [8] | [9] | [10] | [11] | [12] | [13] | [14] | [15] | [16] | [17] | [18] | [19] | [20]

CNc1c2c(nn1C)CCCC2
inactive: [1] | [2] | [3] | [4] | [5] | [6] | [7] | [8] | [9] | [10] | [11] | [12] | [13] | [14] | [15] | [16] | [17] | [18] | [19] | [20]

O=C(Cn1ccnc1[N+](=O)[O-])NCCO
inactive: [1] | [2] | [3] | [4] | [5] | [6] | [7] | [8] | [9] | [10] | [11] | [12] | [13] | [14] | [15] | [16] | [17] | [18] | [19] | [20]

CC(=O)OCC(COC(C)=O)OC(C)=O
inactive: [1] | [2] | [3] | [4] | [5] | [6] | [7] | [8] | [9] | [10] | [11] | [12] | [13] | [14] | [15] | [16] | [17] | [18] | [19] | [20]

O=C(NCCCN1CCOCC1)c1ccc(Cl)cc1
inactive: [1] | [2] | [3] | [4] | [5] | [6] | [7] | [8] | [9] | [10] | [11] | [12] | [13] | [14] | [15] | [16] | [17] | [19] | [20]

CC(=O)NCc1c(I)c(NC(C)=O)c(I)c(C(=O)O)c1I
inactive: [1] | [2] | [3] | [4] | [5] | [6] | [7] | [8] | [9] | [10] | [11] | [12] | [13] | [14] | [15] | [16] | [17] | [19] | [20]

CC(C)=CCC[C@@](C)(O)[C@H]1CC=C(C)CC1
inactive: [1] | [2] | [3] | [4] | [5] | [6] | [7] | [8] | [9] | [10] | [11] | [12] | [13] | [14] | [15] | [16] | [17] | [19] | [20]

C=CCN1C[C@H](C(=O)N(CCCN(C)C)C(=O)NCC)C[C@@H]2c3cccc4[nH]cc(c34)C[C@H]21
inactive: [1] | [2] | [3] | [4] | [5] | [6] | [7] | [8] | [9] | [10] | [11] | [12] | [13] | [14] | [15] | [17] | [18] | [19] | [20]

CC(CSC(=O)c1ccccc1)C(=O)N1C[C@@H](Sc2ccccc2)C[C@H]1C(=O)O (some centres undefined)
inactive: [1] | [2] | [3] | [4] | [5] | [6] | [7] | [8] | [9] | [10] | [11] | [12] | [13] | [15] | [16] | [17] | [18] | [19] | [20]

CC[C@]12CCCN3CCc4c(n(c5ccccc45)[C@@](O)(C(=O)OC)C1)[C@@H]32
inactive: [1] | [2] | [3] | [4] | [5] | [6] | [7] | [8] | [9] | [10] | [11] | [13] | [14] | [15] | [16] | [17] | [18] | [19] | [20]
